Assay results: the supplement of paper PMC11732987, “Enantioselective OTUD7B fragment discovery through chemoproteomics screening and high-throughput optimisation” (Communications Chemistry, 2025)
Unmarked numbers belong to inactive results.

Columns and labels:
Assay in all cases: log2 ratio of Biotin-Ahx-Ub-VS probe labelling (fragment/DMSO); higher = less target engagement (more negative = stronger competition), active = hit call of the paper (q ≤ 0.05, log2 ratio ≤ -1)
Conditions in all cases: compound concentration: 200 uM; treatment time: 3 h
OTUD6B = biological target: T1, OTUD6B (UniProt Q8N6M0)
T1 sequence (whole entry): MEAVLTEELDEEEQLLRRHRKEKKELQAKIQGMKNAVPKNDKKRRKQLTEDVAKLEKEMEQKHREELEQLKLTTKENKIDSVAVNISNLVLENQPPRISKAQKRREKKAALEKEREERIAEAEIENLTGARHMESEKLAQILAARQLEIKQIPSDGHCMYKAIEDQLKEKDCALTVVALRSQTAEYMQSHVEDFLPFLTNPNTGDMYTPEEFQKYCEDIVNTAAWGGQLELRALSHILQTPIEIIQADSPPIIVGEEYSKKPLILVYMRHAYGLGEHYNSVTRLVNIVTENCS
In short: (§1)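 HEK293T lysate (495 µg per sample, in Tris/CHAPS/IGEPAL buffer with protease inhibitors) was treated in triplicate with fragment at 200 µM or with DMSO for 3 h. It was then treated with Biotin-Ahx-Ub-VS (0.5 µM final) for 1 h. Labelled DUBs were NeutrAvidin-enriched, digested with LysC and trypsin, and run by diaPASEF LC-MS/MS. Spectronaut label-free quantities were global-median-normalised. Values are average log2 ratios fragment/DMSO by unpaired t-test, using proteins with ≥2 unique peptides.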

OTUD7B = biological target: T2, OTUD7B (UniProt Q6GQQ9)
T2 sequence (whole entry): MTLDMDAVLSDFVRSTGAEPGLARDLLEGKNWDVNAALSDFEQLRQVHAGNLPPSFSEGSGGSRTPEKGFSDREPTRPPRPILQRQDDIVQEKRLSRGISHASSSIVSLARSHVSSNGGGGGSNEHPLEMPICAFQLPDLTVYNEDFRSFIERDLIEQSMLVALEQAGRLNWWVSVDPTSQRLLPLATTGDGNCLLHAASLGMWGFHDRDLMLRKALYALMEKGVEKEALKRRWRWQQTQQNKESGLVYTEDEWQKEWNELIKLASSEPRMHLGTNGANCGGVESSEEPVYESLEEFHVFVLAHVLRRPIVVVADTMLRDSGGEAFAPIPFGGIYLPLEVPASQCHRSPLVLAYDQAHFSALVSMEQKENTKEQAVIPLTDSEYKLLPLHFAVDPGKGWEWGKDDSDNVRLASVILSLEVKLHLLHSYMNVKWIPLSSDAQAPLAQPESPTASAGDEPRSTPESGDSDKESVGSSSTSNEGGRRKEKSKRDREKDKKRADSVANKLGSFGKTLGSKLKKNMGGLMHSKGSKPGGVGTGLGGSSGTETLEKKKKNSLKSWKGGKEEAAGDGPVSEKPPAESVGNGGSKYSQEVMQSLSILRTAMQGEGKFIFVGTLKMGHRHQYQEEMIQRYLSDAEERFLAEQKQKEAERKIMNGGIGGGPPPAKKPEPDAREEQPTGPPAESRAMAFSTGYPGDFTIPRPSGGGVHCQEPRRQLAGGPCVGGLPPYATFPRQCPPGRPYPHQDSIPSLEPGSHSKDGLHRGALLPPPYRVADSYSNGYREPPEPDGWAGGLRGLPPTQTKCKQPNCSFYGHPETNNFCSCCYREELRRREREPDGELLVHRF
In short: as §1

PRPF8 = PRPF8 (UniProt Q6P2Q9)
In short: as §1

PSMD7 = biological target: T3, PSMD7 (UniProt P51665)
T3 sequence (whole entry): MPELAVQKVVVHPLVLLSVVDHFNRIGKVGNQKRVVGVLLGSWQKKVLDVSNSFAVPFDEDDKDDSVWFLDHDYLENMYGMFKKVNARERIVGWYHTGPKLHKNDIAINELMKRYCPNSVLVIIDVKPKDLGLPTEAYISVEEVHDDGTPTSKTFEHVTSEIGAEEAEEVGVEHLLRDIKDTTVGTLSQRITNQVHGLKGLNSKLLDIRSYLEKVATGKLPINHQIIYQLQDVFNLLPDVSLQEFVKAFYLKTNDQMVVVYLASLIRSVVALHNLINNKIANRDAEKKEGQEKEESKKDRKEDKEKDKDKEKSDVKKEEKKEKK
In short: as §1

UCHL1 = UCHL1 (UniProt P09936)
In short: as §1

UCHL3 = biological target: T4, UCHL3 (UniProt P15374)
T4 sequence (whole entry): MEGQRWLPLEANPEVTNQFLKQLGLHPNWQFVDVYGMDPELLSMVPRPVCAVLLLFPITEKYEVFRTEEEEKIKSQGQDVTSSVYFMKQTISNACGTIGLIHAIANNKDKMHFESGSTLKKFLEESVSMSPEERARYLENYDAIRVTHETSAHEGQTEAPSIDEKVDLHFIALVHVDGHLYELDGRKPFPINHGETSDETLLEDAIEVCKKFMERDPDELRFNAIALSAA
In short: as §1

UCHL5 = biological target: T5, UCHL5 (UniProt Q9Y5K5)
T5 sequence (whole entry): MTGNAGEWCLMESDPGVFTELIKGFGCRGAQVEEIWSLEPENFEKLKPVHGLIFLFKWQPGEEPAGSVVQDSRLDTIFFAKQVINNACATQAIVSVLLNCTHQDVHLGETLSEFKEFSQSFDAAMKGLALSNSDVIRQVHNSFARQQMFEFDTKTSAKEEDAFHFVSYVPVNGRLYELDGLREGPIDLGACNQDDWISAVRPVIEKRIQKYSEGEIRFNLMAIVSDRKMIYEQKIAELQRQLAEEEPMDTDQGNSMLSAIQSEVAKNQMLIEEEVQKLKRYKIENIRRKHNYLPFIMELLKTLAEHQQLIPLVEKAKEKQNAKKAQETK
In short: as §1

USP10 = USP10 (UniProt Q14694)
In short: as §1

USP15 = biological target: T6, USP15 (UniProt Q9Y4E8)
T6 sequence (whole entry): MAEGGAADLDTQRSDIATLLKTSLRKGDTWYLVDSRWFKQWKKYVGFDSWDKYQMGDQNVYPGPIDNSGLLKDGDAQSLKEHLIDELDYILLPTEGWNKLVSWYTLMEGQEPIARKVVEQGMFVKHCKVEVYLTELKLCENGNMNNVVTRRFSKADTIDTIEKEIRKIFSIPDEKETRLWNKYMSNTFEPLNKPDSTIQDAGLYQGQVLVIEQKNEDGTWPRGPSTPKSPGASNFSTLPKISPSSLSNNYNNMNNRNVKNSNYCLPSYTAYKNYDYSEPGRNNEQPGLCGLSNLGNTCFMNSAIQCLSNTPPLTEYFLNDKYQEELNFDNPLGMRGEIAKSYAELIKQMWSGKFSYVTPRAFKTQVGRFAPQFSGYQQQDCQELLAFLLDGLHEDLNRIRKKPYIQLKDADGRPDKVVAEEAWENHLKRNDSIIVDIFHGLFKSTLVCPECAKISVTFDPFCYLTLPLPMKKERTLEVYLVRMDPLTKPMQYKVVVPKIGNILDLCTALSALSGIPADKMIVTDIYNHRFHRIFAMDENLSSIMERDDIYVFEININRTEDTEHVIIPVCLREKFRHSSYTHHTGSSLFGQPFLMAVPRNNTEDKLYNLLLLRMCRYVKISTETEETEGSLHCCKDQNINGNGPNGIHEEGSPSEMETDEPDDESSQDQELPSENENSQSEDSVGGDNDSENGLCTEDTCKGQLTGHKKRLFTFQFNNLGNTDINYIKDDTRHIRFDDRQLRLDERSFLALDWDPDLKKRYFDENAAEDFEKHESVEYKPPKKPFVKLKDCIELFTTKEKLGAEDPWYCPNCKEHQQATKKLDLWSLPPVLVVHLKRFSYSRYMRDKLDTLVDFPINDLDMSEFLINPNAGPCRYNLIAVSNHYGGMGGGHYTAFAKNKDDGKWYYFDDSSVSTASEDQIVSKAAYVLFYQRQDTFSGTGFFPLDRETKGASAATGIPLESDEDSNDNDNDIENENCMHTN
In short: as §1

USP16 = USP16 (UniProt Q9Y5T5)
In short: as §1

USP16, sequence (Q9Y5T5 whole entry, looked up): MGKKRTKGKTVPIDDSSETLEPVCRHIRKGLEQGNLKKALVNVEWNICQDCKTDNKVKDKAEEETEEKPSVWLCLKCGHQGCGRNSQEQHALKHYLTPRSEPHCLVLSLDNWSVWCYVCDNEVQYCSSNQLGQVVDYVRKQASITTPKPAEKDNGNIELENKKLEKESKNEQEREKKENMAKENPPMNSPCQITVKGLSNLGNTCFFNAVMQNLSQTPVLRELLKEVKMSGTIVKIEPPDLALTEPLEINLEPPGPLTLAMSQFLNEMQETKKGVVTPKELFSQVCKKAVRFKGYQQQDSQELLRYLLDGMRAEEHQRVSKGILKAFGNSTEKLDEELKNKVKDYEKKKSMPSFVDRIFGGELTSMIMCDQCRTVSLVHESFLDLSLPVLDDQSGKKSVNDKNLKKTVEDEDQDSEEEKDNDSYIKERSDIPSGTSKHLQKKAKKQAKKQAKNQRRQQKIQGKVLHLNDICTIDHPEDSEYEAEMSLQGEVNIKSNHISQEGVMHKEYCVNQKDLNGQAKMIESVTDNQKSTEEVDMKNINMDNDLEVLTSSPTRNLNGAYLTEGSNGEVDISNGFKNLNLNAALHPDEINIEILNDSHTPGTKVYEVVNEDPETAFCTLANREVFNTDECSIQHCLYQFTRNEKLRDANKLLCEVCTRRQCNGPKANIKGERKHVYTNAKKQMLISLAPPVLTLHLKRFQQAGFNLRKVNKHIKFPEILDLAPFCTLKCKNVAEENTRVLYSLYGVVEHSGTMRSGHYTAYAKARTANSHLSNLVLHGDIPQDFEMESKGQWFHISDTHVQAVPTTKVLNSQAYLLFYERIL
UCHL1, sequence (P09936 whole entry, looked up): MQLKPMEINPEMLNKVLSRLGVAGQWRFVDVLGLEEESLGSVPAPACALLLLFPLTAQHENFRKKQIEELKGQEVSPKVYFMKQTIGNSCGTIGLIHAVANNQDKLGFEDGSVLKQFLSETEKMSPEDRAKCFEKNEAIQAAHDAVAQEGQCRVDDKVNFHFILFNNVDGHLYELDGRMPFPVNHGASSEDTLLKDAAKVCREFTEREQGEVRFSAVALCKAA
USP10, sequence (Q14694 whole entry): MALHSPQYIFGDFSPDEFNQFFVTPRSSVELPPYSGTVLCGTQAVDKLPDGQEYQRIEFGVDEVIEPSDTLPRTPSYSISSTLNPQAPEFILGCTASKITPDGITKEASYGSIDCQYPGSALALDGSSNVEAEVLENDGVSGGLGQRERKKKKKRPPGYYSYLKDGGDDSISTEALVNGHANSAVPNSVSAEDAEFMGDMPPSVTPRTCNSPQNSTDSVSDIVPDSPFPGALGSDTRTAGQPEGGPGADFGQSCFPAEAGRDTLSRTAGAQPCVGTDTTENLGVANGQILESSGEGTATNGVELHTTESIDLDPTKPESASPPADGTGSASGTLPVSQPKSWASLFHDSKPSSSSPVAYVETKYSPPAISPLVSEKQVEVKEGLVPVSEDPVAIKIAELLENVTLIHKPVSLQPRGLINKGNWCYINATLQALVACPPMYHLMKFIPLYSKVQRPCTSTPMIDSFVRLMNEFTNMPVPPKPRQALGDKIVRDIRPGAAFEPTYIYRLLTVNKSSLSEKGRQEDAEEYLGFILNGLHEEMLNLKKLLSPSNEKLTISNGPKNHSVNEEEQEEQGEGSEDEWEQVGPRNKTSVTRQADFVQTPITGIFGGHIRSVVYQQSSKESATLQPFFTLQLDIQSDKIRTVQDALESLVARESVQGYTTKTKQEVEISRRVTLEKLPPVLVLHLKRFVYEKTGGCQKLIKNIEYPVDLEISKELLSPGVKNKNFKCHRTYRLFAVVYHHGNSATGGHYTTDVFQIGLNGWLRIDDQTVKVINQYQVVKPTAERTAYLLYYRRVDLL

Structure (SMILES): COc1ccc(-c2csc(NC(=O)CCl)n2)cc1
- log2 ratio of Biotin-Ahx-Ub-VS probe labelling (OTUD6B): -0.417
- log2 ratio of Biotin-Ahx-Ub-VS probe labelling (OTUD7B): -0.639
- log2 ratio of Biotin-Ahx-Ub-VS probe labelling (PRPF8): 0.0611
- log2 ratio of Biotin-Ahx-Ub-VS probe labelling (PSMD7): -0.221
- log2 ratio of Biotin-Ahx-Ub-VS probe labelling (UCHL1): -1.27 (active)
- log2 ratio of Biotin-Ahx-Ub-VS probe labelling (UCHL3): -0.274
- log2 ratio of Biotin-Ahx-Ub-VS probe labelling (UCHL5): -3.29 (active)
- log2 ratio of Biotin-Ahx-Ub-VS probe labelling (USP10): -0.17
- log2 ratio of Biotin-Ahx-Ub-VS probe labelling (USP15): -0.394
- log2 ratio of Biotin-Ahx-Ub-VS probe labelling (USP16): -0.287
